The list shows a part of the results. The source made the active and inactive calls. The call rests on the fitted dose curve.
The compounds below were run against Dual specificity protein kinase CLK4 (Homo sapiens) (UniProt Q9HAZ1) (assay: Kinase Inhibition Study on Inhibitors of CDC-like Kinase 4 (Reaction Biology data): SAR round 2). Conditions: Reaction Biology kinase assay, 10 uM ATP.
Excerpt: NIH Molecular Libraries Probe Production Centers Network [MLPCN] NIH Chemical Genomics Center [NCGC] MLPCN Grant: 1R03MH084827-01 Assay Submitter (PI): Tom Misteli NCGC Assay Overview: Alternative splicing of pre-mRNAs plays a major role in the regulation of eukaryotic gene expression. Alternative splicing is now thought to be one of the primary reasons for the complexity of higher organisms leading to an average of three protein isoforms per gene. Aberrant splicing can lead to a number of diseases and is known to play a role in rare genetic diseases such as progeria syndrome. Hutchinson-Gilford Progeria Syndrome (HGPS) is a pediatric premature aging disease caused by a spontaneous mutation in the lamin A/C (LMNA) gene due to a single point mutation in the lamin A gene effecting 1 in 4 million people. To identify both specific splicing modulators of the lamin A gene as well as general splicing modulators, a cell-based HTS assay was developed using a minigene reporter system (AIDs, 1459 & 1487). […] This AID summarizes the characterization of lead compounds in Clk4.
All kinase reactions were performed using 10 uM ATP in the assay. 100% activity was taken from kinase reactions with DMSO alone (the vehicle used for compound stock solutions).

Sequence of Dual specificity protein kinase CLK4 (Homo sapiens) (Q9HAZ1 whole entry, looked up, canonical isoform): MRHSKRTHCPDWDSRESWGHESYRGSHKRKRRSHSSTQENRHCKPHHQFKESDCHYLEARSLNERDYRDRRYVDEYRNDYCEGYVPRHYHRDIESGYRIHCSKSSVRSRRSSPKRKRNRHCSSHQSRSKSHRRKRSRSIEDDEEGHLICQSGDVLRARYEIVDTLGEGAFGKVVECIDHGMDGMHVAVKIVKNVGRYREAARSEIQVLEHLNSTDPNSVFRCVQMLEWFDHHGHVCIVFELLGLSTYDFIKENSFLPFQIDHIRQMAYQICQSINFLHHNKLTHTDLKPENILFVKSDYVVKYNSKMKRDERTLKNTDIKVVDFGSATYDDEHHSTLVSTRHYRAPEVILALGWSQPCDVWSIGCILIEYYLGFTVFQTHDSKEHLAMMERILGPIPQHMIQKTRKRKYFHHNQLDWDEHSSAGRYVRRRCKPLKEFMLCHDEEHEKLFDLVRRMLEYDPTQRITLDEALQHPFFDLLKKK

Potency, active:
c1nc(N2CCOCC2)c2cc(-c3ccc4c(c3)OCO4)ccc2n1 135 nM
CC(Nc1ncnc2ccc(-c3ccc4c(c3)OCO4)cc12)c1ccco1 (centres undefined) 7600 nM
c1coc(CCNc2ncnc3ccc(-c4ccc5c(c4)OCO5)cc23)c1 42 nM
CN(Cc1cncn1C)c1ncnc2ccc(-c3ccc4c(c3)OCO4)cc12 507 nM

— PubChem BioAssay AID504421 (National Center for Advancing Translational Sciences (NCATS), 2011)
